{"source": "PubChem BioAssay AID504770", "about": "(ICCB-Longwood Screening Facility, Harvard Medical School, 2011)", "note": "Among all 130,000 compounds or so, about 350 (0.27%) were called active. What follows is part of a selection rich in actives, with near analogues and random picks from the rest. A number with no mark means an inactive call. Rule as the data show it: active = z-score below about -2 (passing the limit was not always enough); inactive = the rest."}
{"experiment": "PubChem AID 504770", "settings": "E. coli YBA685 rctB-dependent plasmid, OD600 growth, 3 h; hits give low values"}
{"smiles": "Cc1nc(N)nc(CSc2ccc(Cl)cc2)n1", "z-score": 1.4}
{"smiles": "Cc1oc2cc(O)ccc2c(=O)c1-c1nc2ccccc2[nH]1", "z-score": -0.6}
{"smiles": "CCc1nc2ccccc2n1CCO", "z-score": 0.6}
{"smiles": "Cc1ccc(NC(=O)Cn2cc3c(n2)CCC(C)C3)c(Cl)c1", "note": "(centres undefined)", "z-score": -0.6}
{"smiles": "CCOc1ccc(N=C2CSC(=O)N2)cc1", "z-score": -0.95}
{"smiles": "CC(=O)Oc1ccc(OC(C)=O)c2c1C1C=CC2CC1", "z-score": 0.85}
{"smiles": "CCc1ccc(C(=O)CCC(=O)O)s1", "z-score": "-3.1 (active)"}
{"smiles": "CCN1CCN(C(=O)c2ccc(/C=C3/Sc4ccccc4N(Cc4ccccc4C)C3=O)cc2)CC1", "z-score": 0.25}
{"smiles": "Cc1cccc(C(=O)Nc2nnc(/N=C/c3ccc(Br)s3)s2)c1", "z-score": -0.85}
{"smiles": "Cc1ccc(Cn2c(=O)c3ccccc3n3c(SCC4CCCO4)nnc23)cc1", "note": "(centres undefined)", "z-score": -0.7}
{"smiles": "CN1CCN(c2nc(C34CC5CC(CC(C5)C3)C4)cs2)CC1", "z-score": 0.45}
{"smiles": "Cc1nn(CCCC(=O)NCCC2=CCCCC2)c(=O)c2nccn12", "z-score": 0.9}
{"smiles": "O=C(Nc1ccc(Cl)c(Cl)c1)Nc1ccnn1C1CCCCC1", "z-score": -1.3}
{"smiles": "COc1ccc(-c2ocnc2C(=O)O)cc1", "z-score": -0.1}
{"smiles": "CCCOc1ccc(NC(=O)CC2SC(N)=NC2=O)cc1", "note": "(centres undefined)", "z-score": -1.1}
{"smiles": "CN(C)[C@@H]1C(=O)C(C(N)=O)=C(O)[C@@]2(O)C(=O)C3=C(O)c4c(O)ccc(Cl)c4[C@@H](O)[C@H]3C[C@@H]12", "z-score": "-2.25 (active)"}
{"smiles": "O=c1cc(O)nc2ccccn12", "z-score": 1.45}
{"smiles": "CN(C)c1ccc(/C=N/S(=O)(=O)c2ccccc2)cc1", "z-score": -1.15}
{"smiles": "O=C1NCCCCC1NC(=S)Nc1ccccc1", "note": "(centres undefined)", "z-score": -0.25}
{"smiles": "CCc1cccc(NC(=O)CC(=O)Nc2ccc3nc4n(c(=O)c3c2)CCCCC4)c1", "z-score": 0.6}
{"smiles": "COc1cccc(/C=N/NC(=O)Cc2ccccc2)c1", "z-score": -0.6}
{"smiles": "O=C(NC1CCCC1)c1cc(-c2ccc(Br)cc2)on1", "z-score": "-2.5 (active)"}
{"smiles": "CCc1n[nH]c(=O)c2cc3sccc3n12", "z-score": -0.2}
{"smiles": "COc1ccc(C2C(C#N)(C#N)C2(C#N)C#N)cc1", "z-score": 0.05}
{"smiles": "O/N=C/c1cccc(Cl)c1", "z-score": -0.05}
{"smiles": "c1ccn2c(c1)nc1nc3nonc3nc12", "z-score": "-5.05 (active)"}
{"smiles": "O=C1NC(=Nc2ccc(O)cc2)S/C1=C\\c1ccc(C(=O)O)cc1", "z-score": -0.6}
{"smiles": "COc1ccc(C2CC(=O)C3=C(C2)NC(=O)CC3c2ccc3c(c2)OCO3)cc1", "note": "(centres undefined)", "z-score": 0.05}
{"smiles": "COC(=O)CN1C(=O)C(C)(C)Oc2ccc(C(=O)Nc3cccc(OC)c3)cc21", "z-score": -0.45}
{"smiles": "O=C(CCn1c(=O)oc2ccccc21)Sc1ccc(C(F)(F)F)cc1", "z-score": 0.8}
{"smiles": "CCCCn1c2nc3ccccc3nc2c2c(N)ncnc21", "z-score": 0.2}
{"smiles": "O=S1(=O)CCN(Cc2cc(F)cc3c2OCOC3)CC1", "z-score": 0.35}
{"smiles": "Cc1cnc(NC(=O)CSc2nc3sc4c(c3c(=O)n2C)CCCC4)s1", "z-score": -1.2}
{"smiles": "O=C(Nc1ccc(F)cc1)n1ncc2cc(Cl)ccc21", "z-score": 1.1}
{"smiles": "Cc1nnsc1C(=O)NC(=O)c1ccccc1O", "z-score": 0.45}
{"smiles": "N#CC(C#N)=Cc1ccc(-c2cccc(C(=O)O)c2)o1", "z-score": 1.85}
{"smiles": "O=C(Cn1nnc(-c2ccccc2)n1)NC(=O)NCc1ccccc1", "z-score": -0.5}
{"smiles": "c1ccc(CNCc2ccc3c(c2)OCO3)cc1", "z-score": -1.25}
{"smiles": "CCOC(=O)c1c(NC(=O)c2cc3ccccc3o2)sc2c1CC(C)(C)OC2", "z-score": 1.4}
{"smiles": "COc1cc(/C=C2/C(=O)Nc3cc(Cl)ccc32)cc(OC)c1O", "z-score": 0.9}
{"smiles": "O=C(CCS(=O)(=O)c1cc(Br)cc2c1N(C(=O)C1CC1)CC2)NCc1ccc(F)cc1", "z-score": -0.8}
{"smiles": "CCN1CCN(c2ccc(NC(=O)[C@H](Cc3ccccc3)N3Cc4ccccc4C3=O)cc2)CC1", "z-score": 1.2}
{"smiles": "CCOC(=O)C(Cc1ccccc1)C(=O)Nc1cccc(C)n1", "note": "(centres undefined)", "z-score": -0.4}
{"smiles": "COC(=O)C(C)N(C#N)c1nc(N(C)C)nc(N(C)C)n1", "note": "(centres undefined)", "z-score": -0.3}
{"smiles": "CCn1c(SCC(=O)Nc2ccc3c(c2)OCCCO3)nc2cc(S(N)(=O)=O)ccc21", "z-score": 2.15}
{"smiles": "COc1ccc(CN2CN(C(C)C)CSC2=S)cc1", "z-score": -1.55}
{"smiles": "Cc1cccc(-n2nc(C)c3c(C)cc(=O)oc32)c1", "z-score": "-3.15 (active)"}
{"smiles": "COc1ccc(C(=O)Nc2ccc(-n3nncc3-c3ccccc3)cc2)cc1", "z-score": -0.9}
{"smiles": "CC1CCCCC1NC(=O)COC(=O)c1nc(Cl)ccc1Cl", "note": "(centres undefined)", "z-score": -0.55}
{"smiles": "CC1Cc2cc(S(=O)(=O)NCCC(=O)Nc3ccc(F)cc3F)ccc2N1C(=O)C1CC1", "note": "(centres undefined)", "z-score": -0.8}
{"smiles": "O=C(COc1ccc(Cl)cc1)Nc1c(-c2ccc(F)cc2)nc2ccccn12", "z-score": -0.15}
{"smiles": "O=c1c(/C=N/O)coc2ccc(Cl)cc12", "z-score": "-3.05 (active)"}
{"smiles": "OCc1nc(-c2ccccc2)cs1", "z-score": -0.45}
{"smiles": "CC(=O)NCc1n[nH]c(=O)c2ccccc12", "z-score": -0.4}
{"smiles": "O=C(COC(=O)/C=C/c1cn(-c2ccccc2)nc1-c1ccccc1)NC1CC1", "z-score": -2.45}
{"smiles": "CC1CC(C)CN(C(=O)COC(=O)c2cccnc2Nc2ccccc2F)C1", "note": "(centres undefined)", "z-score": 0.1}
{"smiles": "COCCn1c(C)cc(C(=O)COC(=O)Cn2c(C)csc2=O)c1C", "z-score": -0.2}
{"smiles": "CN1CCCc2cc(-c3ccnc4ccccc34)ccc21", "z-score": 0.35}
{"smiles": "COc1ccc(CNC(=O)COc2ncnc3ccccc23)cc1", "z-score": 0.2}
{"smiles": "CC(C)c1c(O)c2ccccc2[nH]c1=O", "z-score": -0.4}
{"smiles": "Cc1ccccc1NC(=O)NC(=O)CC#N", "z-score": 0.45}
{"smiles": "CSc1nc(=O)n(Cc2ccccn2)c2c1CCC2", "z-score": -0.15}
{"smiles": "CC1CC(C)CN(c2ncnc3scc(-c4ccccc4)c23)C1", "note": "(centres undefined)", "z-score": -0.7}
{"smiles": "N#CC(c1ccc(F)cc1)N1CCOCC1", "note": "(centres undefined)", "z-score": -1.05}
{"smiles": "COc1ccccc1-c1nnc(C2CCN(S(=O)(=O)c3ccc(C)cc3)CC2)o1", "z-score": 0.85}
{"smiles": "N#Cc1c(C(F)(F)F)cc(=O)[nH]c1S", "z-score": -0.6}
{"smiles": "CC1(C)COC(Nc2ccc(Cl)c(Cl)c2)=N1", "z-score": -0.6}
{"smiles": "O=C(COc1c(-c2ccco2)oc2ccccc2c1=O)NCCc1ccccc1", "z-score": 0.9}
{"smiles": "N#Cc1c(SCC(=O)C23CC4CC(CC(C4)C2)C3)sc2c(=O)[nH]c(=O)[nH]c12", "z-score": -0.7}
